Shown are actives, neighbours in structure and some others; about 10% of the full set was active somewhere.
BAZ2B inh: BAZ2B (human) inhibition; Q9UIF8; AlphaScreen BAZ2B-H3K14Ac peptide displacement; Potency, µM (doses to about 114 µM), without a hit: at the highest dose activity change, negative = inhibition, most hits filed as inhibitors; actives 4.4% (n = 360,000); AID 504333; also: potency is read from the fitted curve at half-maximal effect; % is scaled to controls: 0 for no effect and ±100 for the full control effect; nearly all actives have a fitted effect of over 60% in size
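BAZ2B (50 nM) with biotin-H3(5-23)K14Ac peptide (50 nM) in PBS pH 7.4, 0.01% Tween-20, preformed 30 min, then compound 30 min at room temperature; top concentration 110uM. AlphaScreen streptavidin donor/nickel chelate acceptor beads (10 ug/mL final), 20 min dark, signal read.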
G9a inh: blocks human histone lysine methyltransferase G9a. Q96KQ7. Potency, µM (series often up to 102 µM), inactives show at the highest dose activity, negative = inhibition, hits mostly inhibitors. G9a H3K9 monomethylation, AlphaScreen, 2 h. actives 8.8% (n = 350,000). AID 504332; also: potency is read from the fitted curve at half-maximal effect; % is scaled to controls: 0 for no effect and ±100 for the full control effect; nearly all actives have a fitted effect of over 75% in size
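Compounds were preincubated with 20 nM G9a for 15 min, after which biotinylated H3K9 peptide (500 nM) and SAM (20 uM) started a 2 h room-temperature reaction. Monomethylated product was quantified by antibody-based AlphaScreen chemiluminescence.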
HP1b binding inh: blocks HP1-beta chromodomain binding to methylated histone tails; AlphaScreen HP1-beta / biotin-H3K9me3 peptide binding; Potency, µM (top dose mostly 114 µM), inactives show at the highest dose activity change, negative = inhibition, usual class: inhibitors; actives 0.56% (n = 390,000); AID 540317; P83916; also: potency is read from the fitted curve at half-maximal effect; nearly all actives have a fitted effect of over 70% in size
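Compound inhibition of the preformed complex between 50 nM HP1-beta and 50 nM biotinylated H3K9me3 peptide was read by AlphaScreen. Buffer was PBS pH 7.4 with 0.01% Tween-20. Incubations ran 30 min at room temperature, with 10 ug/mL donor/acceptor beads.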
JMJD2A Tudor inh: inhibitors of human JMJD2A Tudor domain | O75164 | AlphaScreen JMJD2A-Tudor / H3K4me3 peptide binding | Potency, µM (titrated, usually from 114 µM), for the others: at the highest dose activity change, negative = inhibition, hits mostly inhibitors | actives 4.4% (n = 390,000) | AID 504339; also: potency is read from the fitted curve at half-maximal effect; % is scaled to controls: 0 for no effect and ±100 for the full control effect; nearly all actives have a fitted effect of over 50% in size
Six1-Eya2 inh: inhibitors of human Six1/Eya2 interaction | AID 651725 | activity change, % (test concentration not listed) | Q15475+O00167 | AlphaScreen GST-Six1/His-Eya2 binding, biochemical; active compounds read low | actives 0.56% (n = 360,000); in the data active = activity change below about -65%; inconclusive = mostly about -30% to -63%; also: % is scaled to controls: 0 for no effect and ±100 for the full control effect
Target sequence (O00167 whole entry, looked up): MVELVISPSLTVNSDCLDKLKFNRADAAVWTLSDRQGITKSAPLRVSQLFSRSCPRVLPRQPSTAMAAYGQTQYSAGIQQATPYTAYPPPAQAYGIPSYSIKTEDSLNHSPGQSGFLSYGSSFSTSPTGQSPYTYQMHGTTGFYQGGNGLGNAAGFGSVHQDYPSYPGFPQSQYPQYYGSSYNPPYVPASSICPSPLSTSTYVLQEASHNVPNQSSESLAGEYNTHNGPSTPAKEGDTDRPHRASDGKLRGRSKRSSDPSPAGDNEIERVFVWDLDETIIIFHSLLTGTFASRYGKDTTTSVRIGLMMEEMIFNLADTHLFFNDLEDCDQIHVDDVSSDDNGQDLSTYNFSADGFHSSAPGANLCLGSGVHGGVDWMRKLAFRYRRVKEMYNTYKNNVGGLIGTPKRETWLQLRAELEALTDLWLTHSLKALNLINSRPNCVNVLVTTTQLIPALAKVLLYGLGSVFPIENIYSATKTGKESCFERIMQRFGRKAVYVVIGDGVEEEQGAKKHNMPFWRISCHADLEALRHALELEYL
Target sequence (Q15475 whole entry, looked up): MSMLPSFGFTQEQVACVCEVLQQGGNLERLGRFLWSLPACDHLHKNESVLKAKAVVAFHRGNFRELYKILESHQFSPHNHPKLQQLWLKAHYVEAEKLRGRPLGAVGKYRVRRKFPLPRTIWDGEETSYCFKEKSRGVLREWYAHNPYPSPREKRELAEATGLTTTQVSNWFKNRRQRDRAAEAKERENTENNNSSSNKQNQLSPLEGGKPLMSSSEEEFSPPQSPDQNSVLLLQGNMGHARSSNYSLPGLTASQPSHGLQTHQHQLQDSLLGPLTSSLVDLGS
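GST-Six1 + His-Eya2 (5X stock: 250/500 nM); Tris pH 8.0, 300 mM NaCl, 0.05% BSA, 0.02% Tween 20; GSH donor/Ni acceptor beads; 1 h 37 °C dark; AlphaScreen readout.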
CtBP-E1A blk: CtBP/E1A binding inhibition | activity change, % (concentration not given with the values) | AlphaScreen GST-E1A/His-CtBP binding, 1536-well; active compounds read low | actives 0.49% (n = 340,000); in the data active = activity change below about -65%; inconclusive = mostly about -30% to -63%; also: % is scaled to controls: 0 for no effect and ±100 for the full control effect
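Steps: dispense buffer (Tris pH 8.0, NaCl 300 mM, TCEP 1 mM, BSA, Tween 20); add 5X protein mix (GST-E1A, His-CtBP, 125 nM each); pin 23 nL compound; 2 h at 37 °C, dark; add 5X beads (50 ug/mL); 1 h; read.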
Starred values were filed as active, the others as inactive; ? = inconclusive; nt = no result shown; ! = not active in a repeat; [ ] = remark or other dose. Unless noted, calls follow the shape of the dose curve; as a rule, active = well fitted inhibition curve with a large enough effect; inconclusive = small, poorly fitted or top-dose-only effect; inactive = no such curve, though single readings can be large or run the other way.

SMILES	BAZ2B inh	G9a inh	HP1b binding inh	JMJD2A Tudor inh	Six1-Eya2 inh	CtBP-E1A blk
Cc1ccc(CN2CCCn3nc(C(=O)NCC(C)c4ccccc4)cc3C2=O)cc1 (stereo unspecified)	-1%	24%[59 µM]	0%	-13%	nt	nt
CCOC(=O)C1CCN(c2c(C(=O)c3ccc(C)cc3)cnc3ccc(F)cc23)CC1	-24%	-24%[59 µM]	9%	-33%	nt	nt
O=[N+]([O-])c1ccc(-c2cnc(NO)nc2)cc1	5%	7.9µM*	38%	?	-8	-25
Cc1c(Cl)cccc1-n1c(-c2cccnc2)n[nH]c1=S	-2%	16%[12.7 µM]	43%	35µM*	12	11
Cc1cc(Cl)c(S(=O)(=O)Nc2ccon2)cc1OCC(=O)NC1CCCCC1	1%	-10%[59 µM]	25%	-17%[57.1 µM]	1	-1
C=CCC[C@@H](CCCCC)OC(=O)/C=C/[C@H](O)[C@@H](O)C[C@@H](O)CC=C	nt	nt	nt	nt	-3	1
CCc1cc2c(=O)n(Cc3ccco3)c(SCC(=O)NC3CCS(=O)(=O)C3)nc2s1 (stereo unspecified)	-20%	50µM*	11%	-28%	-6	-5
CC(C)(C)c1ccc(C(=O)Nn2c(CCC(=O)O)ccc2-c2cccs2)cc1	?	4%[12.7 µM]	2%	-33%	-1	6
COc1cccc(N2CC(NC(=O)c3cc(Cl)ccc3OC)CC2=O)c1 (stereo unspecified)	-4%	0%[59 µM]	-8%	-9%	nt	nt
COc1cc(/C=N/N2CCCCC2)cc([N+](=O)[O-])c1O	45µM*	50µM*	-21%	?	-15	-3
COc1ccc(C2C(C(C)=O)=C(O)C(=O)N2c2nccs2)c(OC)c1 (stereo unspecified)	?	40µM*	46%	-2%	0	nt
COC(=O)Cc1[nH]n(-c2nc3ccccc3s2)c(=O)c1C(C)=Nc1ccc(Cl)cc1	25µM*	-121%[59 µM]	7%	22µM*	-3	0
C=CCN1C(=O)c2ccc(C(=O)N(CC)CC(=O)Nc3c(F)cccc3F)cc2C1=O	-21%	?	26%	6%	-5	3
Nc1cccc2c1C(=O)N(C(=O)/C=C/c1ccc(F)cc1)C2=O	-13%	-10%	25%	-9%	-10	-65*
CN(CC(=O)Nc1ccccc1Br)C(=O)CNC(=O)Cc1cccc2ccccc12	-3%	13%	-2%	-7%	0	-8
O=S(=O)(Nc1ccc2nc(C(F)(F)F)[nH]c2c1)c1ccccc1	2%	-1%	37%	-13%	2	8
CCc1ccc(OCC(=O)Nc2ccc(N3CCN(S(C)(=O)=O)CC3)cc2)cc1	13%	79µM*	34%	1%	2	5
CCOc1ccc2ncc3c(-c4ccc(C)cc4)nn(-c4cccc(F)c4)c3c2c1	nt	9%[59 µM]	39%	-10%	nt	nt
Cc1ccccc1OCCN1CCCC1	50µM*	nt	?	20µM*	2	3
O=C(CSc1ccc(-c2cccs2)nn1)N1CCCCCC1	1%	-11%[59 µM]	41%	-1%	-7	0
Cc1ccccc1C(=O)Nc1nnc2n1CCS2	?	8.9µM*	9%[57 µM]	?	nt	nt
COc1cc2[nH]c(=S)nc(NC3CCCCCC3)c2cc1OC	-15%	-7%	-17%	-32%	-71*	-67*
Cc1ccc2sc(C)[n+](CCO)c2c1	nt	28µM*	12%	-17%	10	1
COc1cccc(-c2nc3c(C#N)c[nH]n3c2NC2CCCCC2)c1	-25%	?	46%	-11%	nt	nt
CC(C)(C)c1ccc(C(=O)N2CCC2(C)C(=O)NCc2ccc3c(c2)OCO3)cc1 (stereo unspecified)	nt	nt	nt	nt	-6	1
SMILES	BAZ2B inh	G9a inh	HP1b binding inh	JMJD2A Tudor inh	Six1-Eya2 inh	CtBP-E1A blk
Cc1cc(C)cc(NC(=O)CCCc2nc(-c3ccco3)no2)c1	-6%	-30%[59 µM]	28%	-13%	nt	nt
COc1ccc(C(=O)Nc2nc3c(s2)Cc2cc(OC)ccc2-3)cc1	-15%	45µM*	-4%	-18%	1	-11
CCc1ccc(NS(=O)(=O)c2ccc(-c3cc(C)no3)cc2)cc1	-1%	-10%[59 µM]	40%	-10%	nt	nt
CCN1CCN(CC(=O)N2CCCC(C(=O)c3ccc(Oc4ccccc4)cc3)C2)CC1 (stereo unspecified)	50µM*	35µM*	14%	-25%	-2	nt
COc1ccc(NC2c3ncccc3C(=O)N2Cc2ccccc2)c(OC)c1 (stereo unspecified)	?	13µM*	-15%	25µM*	-8	7
COc1ccc(NC(=O)N(C)C[C@@H]2OCc3cnnn3CCCC(=O)N([C@H](C)CO)C[C@@H]2C)cc1	nt	nt	nt	nt	-15	-15
O=C1CN(C(=O)c2ccc3nc(Cc4cccc(Cl)c4)oc3c2)CCN1	-4%	39%	24%	-1%	-1	5
CC(/C=C\c1cccnc1)=C/C(=O)O	50µM*!	-27%[59 µM]	-5%	56µM*!	-4	10
CCOC(=O)c1[nH]c(C)c(/C(O)=C2\C(=O)C(=O)N(CCN3CCOCC3)C2c2cccs2)c1C (stereo unspecified)	-8%	45µM*	12%	?	2	-4
COc1cccc(Nc2c(Nc3cccc(OC)c3)c(=O)c2=O)c1	?	-82%	6%	-33%	2	-8
CCC1CO/C(=C(\C(Cl)=C(Cl)Cl)[N+](=O)[O-])N1 (stereo unspecified)	2%	79µM*	?	-16%[11.4 µM]	-7	nt
CCCCSC1=C(C#N)C(c2ccccc2C)CC(=O)N1 (stereo unspecified)	8%	7%	55%	-13%	-3	3
C=CCc1ccc(OCCCNC2CCCC2)c(OC)c1	nt	nt	?	79µM*	-8	-1
Cc1c(N(C)C)nc2ccccc2c1N	45µM*	?	14µM*	1µM*	-4	-13
CCn1cc(C(=O)OCC(=O)Nc2cc(Cl)ccc2C)c(=O)c2ccc(C)nc21	2%	-34%[59 µM]	25%	-7%	nt	nt
COCc1nnc(NC(=O)c2ccc(Cl)cc2[N+](=O)[O-])s1	5%	16µM*	-8%	-9%	5	-3
Cc1oc(-c2ccccc2F)nc1CS(=O)CC(=O)NC(C)C (stereo unspecified)	-21%	?	25%	-16%	nt	nt
COCCCNC(CC(=O)Nc1ccc(OC)cc1OC)C(=O)O (stereo unspecified)	-8%	?	-19%	10µM*	0	6
O=C(N/N=C/c1c(O)ccc2ccccc12)c1ccc[n+](CCO)c1	13µM*	?	27%	28µM*	-91*	-90*

Screening data: PubChem, National Center for Advancing Translational Sciences (NCATS)
